KB-3-1 cytotox – kills parental KB-3-1 adenocarcinoma cells; KB-3-1 viability, CellTiter-Glo ATP luminescence, 72 h; Potency, µM (highest dose often 46.1 µM), hits mostly cytotoxic; actives 1.4% (n = 400,000); also: potency is read from the fitted curve at half-maximal effect; nearly all actives have a fitted effect of over 60% in size
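Cytotoxicity in the drug-sensitive parental line KB-3-1 was scored as loss of CellTiter-Glo luminescence following 72 h incubation with compound. Values come from curve fitting of normalized concentration-response data.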
IL-1B inflam inh – inhibitors of inflammasome signaling (IL-1 beta secretion) | THP-1 LPS/ATP IL-1B secretion, AlphaLISA, 16 h; active compounds read low | actives 4.7% (n = 360,000) | activity change, % at 57.5 µM; in the data active = activity change below about -50%; inconclusive = mostly about -30% to -49%
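Secreted IL-1B measured by AlphaLISA bead assay after 16 h compound exposure of THP-1 cells; compounds (final up to 57.5 uM) added 1 h before LPS (250 ng/mL) and ATP (1.25 mM) stimulation; lower signal means less secretion.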
HT1080-NT tox – kills 2HG-producing HT-1080-NT fibrosarcoma cells; HT-1080-NT fibrosarcoma viability, CellTiter-Glo ATP luminescence, 48 h; Potency, µM (titrated, usually from 46.1 µM), without a hit: top-dose activity, negative = less viability, actives largely listed as cytotoxic; actives 1.6% (n = 360,000);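 also: NT is the 2HG producing partner of a matched IDH1 knockdown line; potency is read from the fitted curve at half-maximal effect; 0% = DMSO-treated cells and -100% = media-only wells without cells; nearly all actives have a fitted effect of over 55% in size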
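Luminescent CellTiter-Glo readout after 48 hours of compound exposure at 37 degrees C defined viability of HT-1080-NT cells. Activity was normalized to DMSO wells and cell-free media wells; concentration-response curves were fitted and assigned curve classes.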
KB-V1 MDR tox – KB-V1 MDR subline cytotoxicity; KB-V1 MDR cells viability, CellTiter-Glo, 72 h; Potency, µM (highest dose often 46.1 µM), hits mostly cytotoxic; actives 3.4% (n = 400,000); also: potency is read from the fitted curve at half-maximal effect; nearly all actives have a fitted effect of over 60% in size
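KB-V1, DMEM (no phenol red) + 10% FBS; cpd pin-transferred, titration series; 72 h, 37 degrees C; CellTiter-Glo, luminescence. Data normalized, curve-fit.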
HT1080 IDH1KD tx – kills HT-1080 cells with IDH1 knockdown. HT-1080 IDH1 knockdown viability, ATP luminescence, 48 h. Potency, µM (titrated, usually from 46.1 µM), without a hit: at the top dose activity, negative = toxicity, hits mostly cytotoxic. actives 2% (n = 360,000). AID 686971;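 also: potency is read from the fitted curve at half-maximal effect; 0% = DMSO wells and -100% = cell-free medium wells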
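% activity derives from luminescence (CellTiter-Glo), normalised to DMSO and no-cell wells. HT-1080-IDH1KD cells, 750/well, had 48 h compound exposure at 37 °C.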
* = called active by the depositor; i = inactive; ? = inconclusive; · = no result given. In the library only some 8.8% were active in any assay of this set; here they are far more common. Unless noted, calls follow the shape of the dose curve; as a rule, active = well fitted curve in the direction sought with a large enough effect; inconclusive = small, poorly fitted or top-dose-only effect, or another doubt; inactive = no such curve, though single readings can be large; an effect the other way counts as inactive or inconclusive. Unless noted, % is scaled to controls: 0 for no effect and ±100 for the full control effect.

SMILES | KB-3-1 cytotox | IL-1B inflam inh | HT1080-NT tox | KB-V1 MDR tox | HT1080 IDH1KD tx
O=C(COc1ccc(F)cc1)OCc1cc(=O)n2nc(C3CCCCC3)sc2n1 | i | · | · | i | ·
Cc1cnc(-c2nc3ccccc3n2C(C(=O)NC(C)(C)C)c2ccncc2)cn1 (configuration not stated) | i | 1 | -20% | i | -16%
CN(C)c1nc(SCCOC(=O)Nc2ccccc2)nc(N(C)C)n1 | i | -1 | 0% | 15µM* | 2%
CN(C(=O)c1ccccc1C(=O)OCC(=O)Nc1ccccc1)c1ccccc1 | i | 11 | -4% | i | 2%
COC(=O)c1ccc(NC(=S)NN2CCCCC2c2cccnc2)cc1 (configuration not stated) | i | 38 | 9% | i | -14%
Cc1cc(/C=C2\C=Cc3ccccc32)cc(C)c1N | i | · | · | i | ·
CCOC(=O)CN1N=C(/C=C/c2ccc(C)cc2)CCC1=O | 5.2µM* | -2 | 15% | 5.8µM* | 17%
COc1ccc(NC(=O)C2Cc3c(-c4cccc(C(N)=O)c4)ccnc3O2)cn1 (configuration not stated) | ? | 3 | ? | i | 21µM*
Cc1sc2cc3c(c(C(=O)c4ccccc4)[n+]2c1C)-c1cccc2cccc-3c12 | 7.3µM* | -97* | 8.2µM* | i | 8.2µM*
CCOC(=O)/C=C(\C)Sc1cc(=O)oc2ccccc12 | ? | -52* | 15µM* | ? | 16µM*
COC(=O)c1ccc(NC(=O)c2ccccc2-c2ccccc2C(=O)O)cc1 | i | 11 | -9% | i | 3%
COc1ccc(/C=C2/C(=O)OCc3cc(OC)c(OC)cc32)cc1 | ? | -51* | 3.3µM* | 3.7µM* | 2.3µM*
C=CCC(NC(=O)N(C)C)(C(=O)OC)C(C)O (configuration not stated) | i | 23 | 5% | i | 4%
O=C(Nc1ccc(Cl)cc1)N(CCCN1CCOCC1)Cc1cccs1 | i | -7 | -25% | i | -4%
Cc1ccc(-c2nn(-c3cccc(F)c3)cc2CN2CCN(c3ccccn3)CC2)o1 | i | -2 | -1% | i | -8%
O=C(CNC(=O)c1ccc(F)cc1)N/N=C/c1cccnc1 | i | 25 | 25% | i | 17%
CCCC(=O)N(c1ccc2oc3c(c2c1)CCCC3)S(=O)(=O)c1cc(C)ccc1C | i | · | · | ? | ·
O=c1c(S(=O)(=O)c2ccc(Cl)cc2)cn(Cc2ccccc2)c2ccc(F)cc12 | i | -1 | -11% | 4.1µM* | ?
Cc1nn(-c2ccccc2)c(C)c1NC(=O)COc1ccc(Br)cc1Cl | 15µM* | -9 | ? | ? | ?
CCCCOc1ccc(C(=O)N/N=C/c2ccc(OCCN3CCCCC3)c(OC)c2)cc1 | ? | -80* | -25% | ? | -25%
C=C1CCN([C@@H](Cc2ccccc2)C(=O)NC2CCN(Cc3ccccc3)CC2)S(=O)(=O)c2ccccc21 | i | 4 | 4% | i | 0%
Cc1ccc(CNC(=O)CN2N=C(c3ccccc3)CCC2=O)cc1 | i | · | · | i | ·
Cn1ncc([N+](=O)[O-])c1C(=O)Nc1ccc(-c2nc3ccccc3o2)cc1 | i | ? | 1% | i | 9%
COc1cc(/C=C/C(=O)NCc2ccccn2)cc(OC)c1OC | i | -6 | 8% | i | 8%
CCCCn1nc(C(=O)NCc2ccccc2CN2CCCC2)c2ccccc2c1=O | i | 8 | -19% | i | -2%
SMILES | KB-3-1 cytotox | IL-1B inflam inh | HT1080-NT tox | KB-V1 MDR tox | HT1080 IDH1KD tx
CC1(C)CC(=O)C=C(Nc2ccc(Br)cc2F)C1 | i | -81* | 1% | ? | -6%
O=[N+]([O-])c1ccc(S(=O)(=O)CC(CN2CCOCC2)N2CCOCC2)cc1 (configuration not stated) | ? | -74* | -13% | i | -8%
O=C(Cn1cc(C(F)(F)F)ccc1=O)N/N=C/c1ccc(F)cc1 | i | -6 | -13% | i | -4%
CC(C)N(C(=O)CN(C#N)c1nc(N(C)C)nc(N(C)C)n1)c1ccccc1 | i | 4 | 7% | 6.5µM* | 22%
O=C(/C=C/c1ccc2ccccc2n1)N1CCN(S(=O)(=O)c2ccccc2F)CC1 | ? | -76* | -12% | i | -21%
COc1ccc(C(=O)N/C(N)=N/c2nc3ccccc3o2)cc1 | ? | 7 | ? | ? | ?
Cc1ccc2oc(=O)c3cc(C(=O)Nc4ccc(C)c(F)c4)sc3c2c1 | i | · | · | ? | ·
C[C@@H]1CCCCO[C@@H](CN(C)Cc2ccc(Cl)c(Cl)c2)[C@@H](C)CN([C@H](C)CO)C(=O)c2cc(NC(=O)CCC(F)(F)F)ccc2O1 | i | -5 | ? | ? | ?
O=C(C(c1ccccc1)c1ccccc1)N1CC[C@@]2(O)CCCC[C@H]2C1 | i | -24 | -6% | i | -7%
COc1ccccc1-c1ccc(SCc2ccccc2)nn1 | i | 55 | -20% | ? | -11%
Cc1csc(SCC(=O)Nc2ccc3[nH]c(=O)[nH]c3c2)n1 | i | 9 | 10% | i | 10%
Cc1ccc(C)c(NC2=NC3(CCCCC3)N=C(N)N2)c1 | 18µM* | -25 | 2% | i | 0%
CC(C)(C)NC(=O)c1oc2ccccc2c1NC(=O)c1ccc(F)cc1 | i | · | · | i | ·
COc1ccc(NC(=O)CC(=O)Nc2ccc(OC)cc2OC)c(OC)c1 | i | -9 | 6% | 21µM* | 7%
CC(C)CCN(C(=O)c1csnn1)C(C(=O)NC1CCCCC1)c1ccc(F)cc1 (configuration not stated) | ? | -57* | -29% | ? | -8%
CC(C)(C)C(=O)N1CCN(c2ccc(NC(=O)c3ccc([N+](=O)[O-])o3)cc2)CC1 | ? | -96* | 4.1µM* | ? | 5.2µM*
N=C(N)SCc1ccccc1Cl | i | -80* | 0% | i | 15%
CCOc1ccc(N(CC)C(=O)CCNC(=O)Cn2ccc3ccccc3c2=O)cc1 | i | 5 | -3% | 23µM* | 0%
COC(=O)/C=C/c1ccccc1S(=O)(=O)NC(C)C | i | · | · | i | ·
Cc1csc(NC(=O)CCc2ccc(S(=O)(=O)N3CCOCC3)cc2)n1 | i | -21 | -8% | 23µM* | -7%
